# Results from PubChem BioAssay (NCI).
# About 83,000 compounds went through this panel and 20% of them were active in at least one assay; those are over-represented in the sample as a whole.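 For each line, cells grew in 96-well plates with the test compound present at a single concentration for 48 hours.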 Unmarked numbers belong to inactive results. Activity calls are given as the source filed them. Rule for the calls: active = growth percent below 10; inactive = the rest.
# How the values were obtained:
# Assay in all cases: NCI-60 one-dose screen, 48 h (100 = growth as untreated, 0 = no growth, -100 = all killed)
# Details in all cases: 10 µM unless noted
# [1] = test system: SK-MEL-2 melanoma
# [2] = test system: EKVX NSCLC
# [3] = test system: SN12C renal
# [4] = test system: UO-31 renal
# [5] = test system: TK-10 renal
# [6] = test system: ACHN renal
# [7] = test system: CAKI-1 renal
# [8] = test system: A498 renal
# [9] = test system: CCRF-CEM leukemia
# [10] = test system: MOLT-4 leukemia
# [11] = test system: RPMI-8226 leukemia
# [12] = test system: OVCAR-8 ovarian
# [13] = test system: OVCAR-5 ovarian
# [14] = test system: OVCAR-4 ovarian
# [15] = test system: SK-OV-3 ovarian
# [16] = test system: IGROV1 ovarian
# [17] = test system: HS 578T breast
# [18] = test system: NCI/ADR-RES ovarian
# [19] = test system: OVCAR-3 ovarian
# [20] = test system: SR leukemia
SMILES,growth [1],growth [2],growth [3],growth [4],growth [5],growth [6],growth [7],growth [8],growth [9],growth [10],growth [11],growth [12],growth [13],growth [14],growth [15],growth [16],growth [17],growth [18],growth [19],growth [20]
O=C1/C(=C/c2ccc(Cl)cc2)SC(=S)N1CCc1ccc(O)cc1,99.7%,93.8%,80.2%,54.6%,80.5%,99.1%,81.3%,87.6%,23.1%,54.3%,90.6%,97.6%,104%,58.4%,90.9%,14.6%,86.1%,98.5%,–,–
COc1cccc(-c2nc3sccn3c2-c2ccnc(NCCCNS(=O)(=O)c3cccc(F)c3)c2)c1,7.47% (active),31%,28.5%,11.4%,61.1%,20.7%,19.7%,64.4%,9.96% (active),3.29% (active),–,14.4%,59.4%,20.2%,54.3%,27.7%,57.7%,4.88% (active),39.6%,–
Cc1nc(/N=C(\N)NC(=O)Nc2cccc([N+](=O)[O-])c2)sc1C,88.1%,77.3%,86.9%,83%,110%,92%,58.3%,57.2%,69.1%,51.5%,–,100%,91.5%,88.6%,101%,76.1%,74.5%,46.2%,95.9%,–
Cn1cc(C(=O)c2nc(-c3c[nH]c4ccc(F)cc34)no2)c2cc(F)ccc21,98.1%,89.8%,95.1%,69.5%,113%,96.1%,82.5%,112%,91.7%,95.2%,98.8%,95.9%,–,97.5%,83.6%,66.8%,91.3%,84%,97.4%,–
N#Cc1c(-c2ccc(Cl)cc2)nc(N/N=C/c2cccc(Br)c2)nc1N1CCOCC1,94.5%,68.7%,91.4%,51.2%,102%,71.5%,73%,-10.8% (active),50.3%,36.1%,56%,101%,–,95.6%,109%,83.6%,82.1%,90.6%,94.8%,–
COc1cccc(-c2nc3sccn3c2-c2ccnc(NCCNS(=O)(=O)c3ccccc3)c2)c1,30.1%,29.8%,28.9%,5.71% (active),55.5%,10.4%,9.12% (active),44.2%,10.1%,12%,-27.1% (active),13.9%,45.3%,15.2%,42%,25.5%,35.7%,6.38% (active),–,–
CCOC(=O)n1cc(-c2nonc2-c2cn(C)c3ncccc23)c2ccccc21,90.1%,61.2%,87.1%,58.4%,98.3%,80.1%,58.1%,99%,86.6%,69.8%,77.9%,92.6%,94.2%,71.3%,77.6%,54.2%,77.7%,73.1%,85.6%,–
O=C(N=Nc1c(O)[nH]c2ccc(Br)cc12)c1cc(-c2ccccc2)on1,95.6%,91.3%,100%,90.5%,108%,103%,88.7%,77.6%,102%,100%,105%,104%,98.9%,94.9%,111%,101%,99.1%,103%,115%,–
CSc1nc(NCCN2CCOCC2)c(C#N)c(-c2cccc([N+](=O)[O-])c2)n1,109%,87.3%,95.7%,82.5%,135%,93.7%,86.4%,55.7%,102%,98%,100%,97.4%,96.2%,87.3%,97.8%,94.9%,97.9%,95.7%,109%,–
COc1ccc(-c2nc3ccc(-c4nc5ccc(N6CCN(c7ccccc7)CC6)cc5[nH]4)cc3[nH]2)cc1OC,89%,40.1%,52%,99.6%,12.4%,44.8%,65.3%,88.4%,6.07% (active),-5.57% (active),-23% (active),-4.55% (active),–,-49.9% (active),107%,16.2%,–,67.3%,-68.3% (active),–
COc1cc(/C=C/C(=O)c2c(C)oc3nc[nH]c(=O)c23)cc(OC)c1OC,82.5%,61.9%,79.8%,63.2%,151%,74.7%,72.7%,93.4%,34%,68.4%,–,79.5%,96.5%,74.9%,98.7%,75.4%,84.3%,82.1%,77.8%,–
COc1ccc(CCNc2nc(SC)nc(-c3cccc([N+](=O)[O-])c3)c2C#N)cc1OC,98.6%,80.5%,84%,84.8%,112%,72%,78%,94.8%,98.7%,95%,82.6%,61.6%,–,5.9% (active),72.7%,95.4%,68.3%,68.4%,102%,–
COc1cc(/C=C/C(=O)c2ccc(O)c(CN3CCN(c4cc5c(cc4F)c(=O)c(C(=O)O)cn5C4CC4)CC3)c2)cc(OC)c1OC,66.2%,49.4%,38.2%,47.4%,107%,46.1%,54.7%,93%,9.83% (active),33.3%,-3.9% (active),30.8%,65.5%,49.8%,89.2%,55%,–,54.6%,14%,–
Cc1ccc(NS(=O)(=O)c2ccc(-c3cnc(C4CC4)o3)cc2)cc1C,38.5%,27%,43.6%,38.5%,44%,40.7%,27.2%,-15.8% (active),23.5%,30.1%,–,28.2%,37.6%,43.2%,30.7%,29.5%,14.3%,-10.9% (active),-1.67% (active),–
CSc1nc(Nc2cccc(NC(=O)CCl)c2)c(C#N)c(-c2cccc([N+](=O)[O-])c2)n1,57.5%,74.1%,34%,67.2%,137%,84.2%,52.2%,96.6%,-14.4% (active),1.11% (active),–,37%,78.7%,28.7%,95.5%,0.383% (active),52%,56.7%,6.67% (active),–
O=S(=O)(Nc1ccc(OC(F)F)cc1)c1ccc(-c2cnc(C3CC3)o2)cc1,63.9%,61.7%,77.5%,60.2%,102%,79.4%,47.2%,16.9%,66.8%,50.1%,–,78.4%,97.5%,52.3%,83.4%,64.8%,75.5%,41.5%,71.5%,–
Cn1cc(-c2nonc2-c2cn(C)c3ccc(F)cc23)c2ccccc21,30.6%,47.6%,33.8%,26.9%,60.6%,38.7%,26.2%,–,14.9%,15.9%,13.5%,28.5%,41.5%,41.6%,41.5%,24.6%,3.84% (active),4.44% (active),-18.9% (active),31.3%
COc1cc(/C=C/c2cc(O)c3cc(C(C)=O)c(=O)oc3c2)cc2c1O[C@]1(C)CC[C@@H](O)C(C)(C)[C@H]1C2,50.1%,59.3%,64.7%,-42.8% (active),97.9%,40.9%,29.8%,-51.5% (active),22.1%,-5.7% (active),–,84.4%,–,66.1%,64.2%,53.1%,2.8% (active),83.6%,84.6%,–
CC(=O)Nc1ccc(-n2c(O)c(/C=N/NC(=O)Cc3ccccc3Nc3c(Cl)cccc3Cl)sc2=S)cc1,113%,100%,104%,84.1%,112%,99.1%,84.9%,–,96.7%,94.2%,106%,91.7%,114%,105%,111%,96.7%,92.5%,101%,116%,72.9%
CC1=C[C@H]2c3c(c(O)c(O)c4oc5c(C)cccc5c(=O)c34)[C@H](c3cc(O)c(O)c4oc5c(C)cccc5c(=O)c34)[C@H]2C(C)(C)C1,20.9%,23.5%,10.6%,-27.2% (active),31.2%,12.2%,12.5%,–,10.8%,3.99% (active),23.4%,18.1%,30.4%,11.3%,19.1%,1.21% (active),-6.09% (active),4.23% (active),13.8%,3.62% (active)
Cn1cc(-c2nonc2-c2c[nH]c3ccc(F)cc23)c2cccnc21,90.1%,63%,85.5%,63.3%,85.9%,78.5%,63.9%,85.1%,83%,–,69.2%,89.1%,–,71.3%,87.1%,61.7%,72.9%,73.1%,82%,58.7%
O=C1/C(=C/C(Cl)=C/c2ccccc2)SC(=S)N1CCc1ccc(O)cc1,12.8%,11%,6.85% (active),-84.5% (active),16.8%,-73.4% (active),-15.7% (active),-0.593% (active),9.68% (active),–,2.88% (active),16.7%,-20.3% (active),30.7%,34.8%,-36.6% (active),37.5%,9.23% (active),-7.98% (active),13.3%
COc1ccccc1NS(=O)(=O)c1ccc2oc(SC(C)C)nc2c1,66.4%,55.9%,89.3%,73.5%,102%,151%,71.2%,–,65%,69.6%,52.2%,83.1%,82.1%,53%,114%,92.1%,95.4%,43.8%,85.7%,54.9%
Cc1ccc(NC(=O)/C=C/c2ccccc2)c(C(N)=O)c1,67%,64.1%,53.1%,46.7%,92.9%,57.7%,6.55% (active),–,7.23% (active),30.7%,23.2%,55.1%,51.8%,31.4%,2.6% (active),91.4%,-3.46% (active),24.7%,-25.8% (active),-23.3% (active)
COc1ccc(-n2nc(C)c3c(Nc4ccc(NC(=O)Nc5c(Cl)cccc5Cl)cc4)ncnc32)cc1,79.1%,67%,77%,8.74% (active),59.8%,43.3%,57.9%,63.4%,84.5%,–,50.7%,56%,97.8%,60.9%,83.3%,71.7%,71.7%,55.9%,–,32.2%
